Screening results as filed in PubChem BioAssay.
In the library only some 4.1% were active in any assay of this set; here they are far more common.
hcDAF12 agonist: activates DAF-12 receptor from parasite H. contortus; actives 1.4% (n = 370,000); activation, % at 6.8 µM; HEK293 hcDAF-12 lit1-tk-luc reporter, luminescence; 0% DMSO, 100% Δ7-dafachronic acid;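 active means activation above the mean of all tested compounds plus 3 SD, cut at about 5.5% in these data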;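 further: 100% = response to 3 µM Δ7-dafachronic acid high control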
ssDAF-12 act: activators of S. stercoralis DAF-12 nuclear receptor; HEK293 ssDAF-12/GRIP1 lit1-tk-luc reporter, luminescence; % of 3 µM dafachronic acid response; activation, % at 6.8 µM; actives 1% (n = 370,000);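 active means activation above the mean over all tested compounds plus 3 SD, cut at about 0.9% in these data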;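 further: 0% = DMSO-only wells and 100% = 3 µM delta7-dafachronic acid wells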
DAX1 inh-1: blocks DAX1 repression of SF-1 activated StAR promoter; HEK293T StAR-luciferase reporter, SF-1/DAX-1 repression relief; actives 1.1% (n = 370,000); AID 652010; inhibition, % at 6.8 µM;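 active means inhibition above the mean over all tested compounds plus 3 SD, cut at about 3.6% in these data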;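 further: 0% = DAX-1 cells with DMSO and 100% = cells lacking DAX-1 with DMSO; higher inhibition means more luminescence from relief of DAX-1 repression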
DAX1 inh-2: inhibitors of human orphan nuclear receptor DAX1 (NR0B1) | inhibition, % at 6.75 µM | actives 0.99% (n = 340,000) | P51843 | HEK293 Gal4-DAX1 luciferase reporter, luminescence;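 active means inhibition above the mean over all tested compounds plus 3 SD, cut at about 4.2% in these data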;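 further: 0% = DAX1-transfected cells with DMSO and 100% = empty-vector control cells with DMSO; inhibition shows as a rise in luminescence from relieved DAX1 repression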
Target sequence (P51843 207-470 limits assumed): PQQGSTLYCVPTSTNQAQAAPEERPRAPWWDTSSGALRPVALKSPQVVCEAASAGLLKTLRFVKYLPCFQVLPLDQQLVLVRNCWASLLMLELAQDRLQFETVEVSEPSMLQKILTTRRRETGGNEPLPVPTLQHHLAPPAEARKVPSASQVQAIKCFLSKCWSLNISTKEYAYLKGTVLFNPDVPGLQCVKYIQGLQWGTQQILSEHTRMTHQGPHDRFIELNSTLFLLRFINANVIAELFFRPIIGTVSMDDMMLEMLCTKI
hgDAF-12 ag: hgDAF-12 agonism, primary luciferase screen. HEK293 GAL4-hgDAF12 UAS-luciferase reporter, agonist luminescence; normalized to butyrate control. activation, % at 6.8 µM. actives 1.8% (n = 370,000). AID 687014;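 active means activation above a cutoff set at the mean of all screened compounds plus 3 SD, cut at about 10% in these data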;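 further: 0% = DMSO wells and 100% = sodium butyrate wells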
* = called active by the depositor; x = not tested or not shown.

SMILES	hcDAF12 agonist	ssDAF-12 act	DAX1 inh-1	DAX1 inh-2	hgDAF-12 ag
O=C(CSc1nnc(-c2cccnc2)n1-c1ccc(Cl)cc1)Nc1cccc2ccccc12	0	-1	-1	x	-3
COCCCNc1oc(/C=C/c2ccccc2)nc1C#N	5	0	3	3	12*
CCOc1ccccc1Nc1cc(C)nc2nnnn12	1	1.0*	0	0	-1
N#Cc1cc2cc3c(cc2nc1SCC(=O)N1CCOCC1)OCO3	4	-1	1	6.6*	7
O=C(O)C1C2CCC(C2)C1C(=O)NCCc1ccccc1 (stereo unspecified)	1	0	1	2	2
O=C(CCN1C(=O)/C(=C/c2ccccc2F)SC1=S)NCCCn1ccnc1	6.5*	-1	0	0	1
N#C/C(=C/c1ccc(-c2cc([N+](=O)[O-])ccc2Cl)o1)C(N)=O	-2	-2	-2	9.3*	-5
CC(=Cc1ccccc1)C=C1SC(=S)N(CCCC(=O)Nc2ccc(C(=O)O)cc2)C1=O	0	-2	4.2*	x	2
O=C(O)c1nn(-c2cccc(Cl)c2)c(=O)cc1O	4	1.2*	0	-1	1
O=S(=O)(c1cccs1)N1CN(CC2CCCO2)c2nc3ccccc3nc21 (stereo unspecified)	-2	-1	1	0	0
Cc1ccc2nc3c(c(N)c2c1)CCN3c1ccccc1	0	-2	-1	-2	0
O=C(CC1CCCC1)N[C@H](C(=O)N1CCC[C@H]1C(=O)NC1CCCC1)C1CCCCC1	0	0	1	x	0
Cc1ccccc1NS(=O)(=O)c1nnc(NC(=O)c2ccccc2F)s1	0	-1	0	1	1
NC(=O)c1c[nH]c2ccccc12	4	-1	0	1	-1
Nc1ccc(Cc2ccc([N+](=O)[O-])cc2)cc1	2	-1	-1	5.2*	0
COc1ccc(C(=O)NCC(=O)OCC(=O)Nc2sccc2C#N)cc1OC	4	1.1*	1	6.4*	5
COc1cc(/C=C2/C(=N)N3N=C(CC(=O)N4CCOCC4)SC3=NC2=O)ccc1OC(C)c1ccccc1 (stereo unspecified)	-1	2.2*	1	0	1
CCn1c(=O)n(CC(=O)N2CCC(C)CC2)c(=O)c2ccccc21	-1	-2	0	x	1
Cc1nc(N2CCN(c3ccccn3)CC2)c2c(C)c(C(=O)Nc3ccccc3F)sc2n1	0	0	1	5.3*	-1
COc1ccccc1N1CCN(CCOc2c(OC)cccc2OC)CC1	-1	-1	0	4.6*	-3
CCCc1nnc(NC(=O)CCC(=O)N2CCN(S(=O)(=O)c3ccc(C)cc3)CC2)s1	-2	1.1*	-1	-2	0
COc1ccc(-c2c(NC(=O)c3ccco3)n(-c3ccccc3)nc(C)c2=O)cc1	1	-1	1	4.8*	-1
CCC(CO)Nc1ccn2nc(-c3cccs3)cc2n1 (stereo unspecified)	4	0	3.9*	x	11*
C[C@H]1CN(C(=O)OC(C)(C)C)CCN1c1ccc(N2CC[C@H](O)C2)c(C#N)c1	1	-1	0	x	2
c1ccc(CNC2CC3CCC2C3)cc1 (stereo unspecified)	0	0.9*	0	-1	4
SMILES	hcDAF12 agonist	ssDAF-12 act	DAX1 inh-1	DAX1 inh-2	hgDAF-12 ag
COc1ccc(CNc2ccc3c(c2)nc(C)n3C)cc1	3	-1	2	0	6
Cc1cccc2nc(=S)n(C(=O)c3ccco3)n12	3	0	3	4.6*	13*
CCOc1cc2c(cc1O)C(=NOC)CC1C2CCC2(C)C(O)CCC12 (stereo unspecified)	1	-1	4.3*	1	-6
CNc1cncc(-c2ccc(OC)c(OC)c2)n1	-1	3.4*	1	x	11*
O=C(CCN1C(=O)S/C(=C\C=C\c2ccccc2)C1=O)Nc1ccc(O)cc1	0	0	0	2	12*
O=C(CSc1ccccc1[N+](=O)[O-])NC1CCS(=O)(=O)C1 (stereo unspecified)	0	-1	0	1	-3
Cc1cccc(NC(=O)CCS(=O)(=O)c2ccc3c(c2)NC(=O)CS3)n1	1	-1	1	0	-1
CCc1ccc(C(=O)CN2C(=O)NC3(CCCCCC3)C2=O)cc1	1	-1	4.5*	1	5
Cc1ccc2cc3cc(C(=O)N4CCCCC4C)oc3nc2c1 (stereo unspecified)	5.9*	1.0*	4.2*	0	12*
O=C(Nc1nccs1)c1ccc(N2C(=O)[C@@H]3[C@H](C2=O)[C@H]2C=C[C@@H]3C2)cc1	2	-1	3	4.5*	12*
COC(=O)C[C@@H]1CC[C@@H]2[C@H](COc3ccc(NC(=O)c4ccc(F)c(F)c4)cc3C(=O)N2C)O1	1	-1	0	x	0
O=C(NC(=S)NNC(=O)c1ccccc1O)c1cccnc1	2	0	2	4.3*	2
Cc1ccc(-n2c(SCC(N)=O)nnc2-c2ccco2)cc1	0	-2	-1	1	-1
c1ccc2c(c1)OCc1nccn1-2	2	0	-1	x	1
Cc1ccc(C)c(NC(=O)C(OC(=O)c2cnc(C)cn2)c2ccccc2)c1 (stereo unspecified)	1	0	2	-1	1
Cc1ccc(NC(=O)OC2CC3CC2[C@H]2CCCCN2[C@H]3C)cc1 (stereo partly specified)	-2	0	-1	x	4
COc1cccc(-c2noc(C3CCCN(C(=O)CC(C)(C)C)C3)n2)c1 (stereo unspecified)	2	-2	1	1	9
Cc1ccc(/C=C/C(=O)c2ccc(O)cc2)cc1	2	-1	0	4.4*	11*
Cc1ccc(-c2cc(-c3nnc(SCC(=O)N4CCOCC4)n3N)[nH]n2)cc1	-2	-1	-1	x	-1
CN(C)S(=O)(=O)c1cccc(NC(=O)COC(=O)c2cc3ccccc3oc2=O)c1	4	1	3	5.3*	13*
COc1ccccc1-c1nc(NC(C)=O)n[nH]1	4	1.8*	0	x	1
Cc1ccc(N(C(=O)c2snc(C(N)=O)c2N)C(C(=O)NCCC(C)C)c2ccco2)cc1 (stereo unspecified)	0	-2	0	1	-6
O=C(NCCN1CCOCC1)c1cccc(S(=O)(=O)NCc2ccccc2)c1	0	-1	1	1	-1
CCC(=O)OCCCN1CCC2(CCC(c3ccccc3)CC2)C1=O (stereo unspecified)	5	-1	0	x	-1
C/C=C/c1ccc(OCC(=O)Nc2ccc(C(N)=O)cc2)c(OC)c1	1	1.1*	0	1	1
COCCn1cnc2c1c(=O)n(CC(=O)OCC#N)c(=O)n2Cc1ccccc1	0	-2	0	0	-2
O=C(NC(=S)N1CCCc2ccccc21)c1ccc(Br)cc1	5.9*	-1	0	0	3
COc1ccccc1N1CCN(C(=O)c2cc3ccccc3[nH]2)CC1	0	-1	2	-2	-1
COc1cccc(C(=O)NC(=S)Nc2ccc(N3CCCC3)cc2)c1	1	-1	-1	1	3
CCOc1ccc(CCN2C(=O)C(=O)N([C@@H](CC(C)C)CN3CCC[C@H]3CN3C(=O)C(=O)NC[C@@H]3Cc3ccccc3)C[C@@H]2Cc2ccc(O)cc2)cc1	0	-1	3.9*	x	0
